Source: PubChem BioAssay (NCATS)
Several values for one entry are separate records, joined by “and”; a condition that tells them apart may be missing. Identical values can stand only once. Records with an inconclusive call do not appear. A call without a number means that no potency is given here. Unmarked numbers belong to inactive results. Activity calls are given as the source filed them. Calls follow the shape of the dose curve; as a rule, active = well fitted inhibition curve with a large enough effect; inconclusive = small, poorly fitted or top-dose-only effect; inactive = flat fitted curve, though single readings scatter.

Tests used:
KB-3-1 = assay: Cytotoxic Profiling of Annotated Libraries Using Quantitative High-Throughput Screening (AID 1296008); details: Five cell lines viability, CellTiter-Glo ATP luminescence, 48-72 h; max response: active compounds read low
Procedure, shortened: (§1)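 Cytotoxicity was measured as CellTiter-Glo ATP luminescence, read after 10 min at room temperature. Compound treatment of the cells lasted 48 or 72 hr at 37 degrees Celsius in a qHTS format.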

NIH3T3 [1] = assay: as above; details: Five cell lines viability, CellTiter-Glo ATP luminescence, 48-72 h; max response: active compounds read low
Procedure, shortened: as §1

HACAT = assay: qHTS assay to identify novel small-molecules to repurpose for Merkel cell carcinoma treatment (AID 1296009); details: MCC and control cell lines, CellTiter-Glo viability, 72 h; at 44.8 µM (top of the series) unless noted
Procedure, shortened: (§2)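 72 hr, 37 degree celsius; NPC 8-pt / MIPE 11-pt dose response; compound pinned in DMSO; CellTiter-Glo, 10 min RT, luminescence; normalized to no-cell and DMSO controls.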

MCC-13 = assay: as above; details: MCC and control cell lines, CellTiter-Glo viability, 72 h; series mostly up to 46 µM
Procedure, shortened: as §2

MCC-26 = assay: as above; details: MCC and control cell lines, CellTiter-Glo viability, 72 h; series mostly up to 46 µM
Procedure, shortened: as §2

MKL-1 = assay: as above; details: MCC and control cell lines, CellTiter-Glo viability, 72 h; series mostly up to 46 µM
Procedure, shortened: as §2

MKL-2 = assay: as above; details: MCC and control cell lines, CellTiter-Glo viability, 72 h; series mostly up to 46 µM
Procedure, shortened: as §2

NIH3T3 [2] = assay: as above; details: MCC and control cell lines, CellTiter-Glo viability, 72 h; at 44.8 µM (top of the series) unless noted
Procedure, shortened: as §2

HEK293T = assay: as above; details: MCC and control cell lines, CellTiter-Glo viability, 72 h; at 44.8 µM (top of the series)
Procedure, shortened: as §2
Also: nearly all actives have a fitted effect of over 60% in size.
Potency is read from the fitted curve at half-maximal effect.

Structure (SMILES)	Potency (KB-3-1)	max response (NIH3T3 [1])	outcome (HACAT)	Potency (MCC-13)	Potency (MCC-26)	Potency (MKL-1)	Potency (MKL-2)	max response (KB-3-1)	outcome (NIH3T3 [1])	outcome (NIH3T3 [2])	outcome (HEK293T)	outcome (KB-3-1)
C[C@]12CC[C@H]3[C@@H](CCC4=CC(=O)CC[C@@H]43)[C@@H]1CC[C@@H]2O	11.6 µM (active) and 20.6 µM (active)	-16.1%	inactive	inactive	inactive	inactive	inactive					
Oc1ccc([C@H]2CNCc3c2ccc(O)c3O)cc1O		-2.59%	inactive	inactive	inactive		13.3 µM (active)	-14.2%				
C[C@H]1C(=O)O[C@@H]2CCN3CC=C(COC(=O)[C@](C)(O)[C@]1(C)O)[C@H]23		-4.3%	inactive	inactive	inactive	inactive	inactive	-11.3%				
COP(=S)(OC)Oc1ccc(S(N)(=O)=O)cc1		-5.5%	inactive	inactive	inactive	inactive	inactive	0.165%				
O=C(CCCN1CCC(n2c(=O)[nH]c3ccccc32)CC1)c1ccc(F)cc1		0.676%	inactive	inactive	inactive	inactive	inactive	-5.74%				
OC(O)C(Cl)(Cl)Cl			inactive	inactive	inactive	inactive	inactive	1.25%	inactive	inactive		
C[N+]1(CCC(C(N)=O)(c2ccccc2)c2ccccc2)CCCCC1				inactive	inactive	inactive	inactive	6.68%	inactive	inactive	inactive	
COc1ccc(C(=O)N2CCCC2=O)cc1		-15.7% and -0.26%		inactive	inactive	inactive	inactive	-8.06%			inactive	
C[C@@H]1CC[C@H]2[C@@H](C)C(=O)O[C@@H]3O[C@@]4(C)CC[C@@H]1[C@]32OO4		-3.92%	inactive	inactive	inactive	inactive	inactive	-14.6%				
CNC(=O)NC(O)C(Cl)(Cl)Cl (stereo unspecified)		-0.697%	inactive	inactive	inactive	inactive	inactive	2.2%				
COc1cc(CC(C)N)cc2c1OCO2 (stereo unspecified)		-6.97%		inactive	inactive	inactive	inactive	-6.39%				
CN1C[C@@H](NS(=O)(=O)N(C)C)C[C@@H]2c3cccc4c3c(cn4C)C[C@H]21		-4.54%	inactive	inactive	inactive	inactive	inactive	-6.93%				
CC(Cc1ccc2c(c1)OCO2)NO (stereo unspecified)		3.02%		inactive	inactive	inactive	inactive	-9.46%				
CN(C)C(=O)Oc1cc(OC(=O)N(C)C)cc(C(O)CNC(C)(C)C)c1 (stereo unspecified)		-1.01%	inactive	inactive	inactive	inactive	inactive	-2.49%				
CC[C@H]1C[C@@H]2C[C@H]3c4[nH]c5ccc(OC)cc5c4CCN(C2)[C@@H]13		-11.9%		inactive	inactive			-8.79%				
NC1(c2ccccc2)CCCCC1		-27.2%		inactive	inactive	inactive		1.89%				
CC1N=C(N)OC1c1ccccc1 (stereo unspecified)		-2.85%	inactive [at 92 µM]	inactive	inactive	inactive	inactive	-3.1%				
COc1ccc2[nH]cc(CCN(C(C)C)C(C)C)c2c1		1.94%		inactive	inactive	inactive		-17%				
Cc1ncc2n1-c1ccc(Cl)cc1C(c1ccccc1F)=NC2		-10.5%	inactive	inactive	inactive	inactive	inactive	-24.4%				
CN(C)CCc1c[nH]c2ccc(O)cc12			inactive [at 92 µM]	inactive		inactive		2.29%	inactive	inactive [at 92 µM]		
CC(C)NCC(O)c1ccc(N)c(C#N)c1 (stereo unspecified)		2.77%		inactive	inactive	inactive	inactive	-10.3%			inactive	
CN1CCc2cc(Cl)c(O)cc2[C@H]2c3ccccc3CC[C@@H]21		-2.57%	inactive	inactive	inactive	inactive	inactive	18%				
CC[C@H]1C[C@H]2[C@@H]3CCC4=CC(=O)CC[C@@H]4[C@H]3CC[C@]2(C)[C@H]1O		-0.575%		inactive	inactive	inactive						inactive
O=C(O)Cc1ccccc1			inactive	inactive	inactive	inactive	inactive	-2.72%	inactive	inactive		
Cc1nnc2n1-c1sc(CCC(=O)N3CCOCC3)cc1C(c1ccccc1Cl)=NC2		2.45%		inactive	inactive	inactive	inactive	-14.1% and 0.342%			inactive	
CNC(C)Cc1ccccc1OC (stereo unspecified)		-6.74%		inactive	inactive	inactive	inactive	2.15%				
